HepG2 viability = qHTS for Inhibitors of TGF-b: Cytotox Counterscreen. Potency, µM (titrated, usually from 46.1 µM), hits mostly cytotoxic. AID 588856, 2011. HepG2 CAGA-GFP viability, ATP luminescence, 18 h. 410,000 tested, 0.76% active
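HepG2 CAGA-GFP cells (1000/well, DMEM with 1% FBS) received compound, then TGF-beta at 500 pg/mL final, and were incubated 18 hours at 37 degrees C. Viability was read by CellTiter-Glo luminescence. Media-only wells were set as complete cell-killing and DMSO as no toxicity.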
DT40 TDP1 CPT = qHTS for Inhibitors of human tyrosyl-DNA phosphodiesterase 1 (TDP1): qHTS in cells in presence of CPT | chicken DT40 Tdp1-/-;hTDP1 cells + 20 nM CPT, ATP luminescence, 48 h | Potency, µM (doses to about 46.2 µM), hits mostly inhibitors | 420,000 tested, 12% active; note: nearly all actives have a fitted effect of over 55% in size
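Chicken DT40 Tdp1-/- cells complemented with human TDP1, 400 cells/well, exposed to compounds plus 20 nM camptothecin for at least 48 h at 37 C; viability read as ATP content by CellTiter-Glo luminescence.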
HT1080 IDH1KD tx = qHTS for induction of synthetic lethality in tumor cells producing 2HG: qHTS for the HT-1080-IDH1KD cell line. 360,000 tested, 2% active. Potency, µM (top dose mostly 46.1 µM), usual class: cytotoxic. HT-1080 IDH1 knockdown viability, ATP luminescence, 48 h
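Luminescent ATP read-out (CellTiter-Glo, 10 min at room temperature) after 48 h compound exposure at 37 °C gave viability of IDH1-knockdown HT-1080 cells. Activity was normalised to DMSO and cell-free wells, then fitted as concentration-response curves.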
TGFb SMAD3 inh = qHTS for Inhibitors of TGF-b; AID 588855, 2011; 410,000 tested, 1.2% active; HepG2 CAGA-GFP TGF-b/SMAD3 reporter, GFP fluorescence, 18 h; TGF-beta stimulated, 500 pg/mL final; Potency, µM (titrated, usually from 46.1 µM), actives largely listed as inhibitors; note: nearly all actives have a fitted effect of over 65% in size
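HEPG2 CAGA-GFP, 1000 cells/well; 2 h settle, 37 C; cpd via pin tool; TGF-b 500 pg/mL final; 18 h, 37 C; GFP imaging ex488/em500-530; %Activity normalised to -TGF-b and +DMSO controls; CRC fit, curve class.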
TDP1 cell noCPT = qHTS for Inhibitors of human tyrosyl-DNA phosphodiesterase 1 (TDP1): qHTS in cells in absence of CPT; DT40 Tdp1-/- hTDP1 cells, no CPT, ATP luminescence, 48 h; Potency, µM (titrated, usually from 46.2 µM), most hits filed as inhibitors; 420,000 tested, 15% active; AID 686978, 2013; note: nearly all actives have a fitted effect of over 55% in size
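DT40 Tdp1-/-;hTDP1 cells, no CPT (DMSO vehicle only), 400 cells/well; compounds pin-transferred; ≥48 hr, 37 °C; CellTiter-Glo 30 min RT dark, luminescence read.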
HT1080NT lethal = qHTS for induction of synthetic lethality in tumor cells producing 2HG: qHTS for the HT-1080-NT fibrosarcoma cell line. HT-1080-NT fibrosarcoma viability, CellTiter-Glo ATP luminescence, 48 h. Potency, µM (series often up to 46.1 µM), most hits filed as cytotoxic. 360,000 tested, 1.6% active;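 note: NT is the 2HG producing partner of a matched IDH1 knockdown line; nearly all actives have a fitted effect of over 55% in size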
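Compounds were tested in concentration-response format on HT-1080-NT cells for 48 hours at 37 degrees C. Cell viability came from CellTiter-Glo luminescence; curves were classified by r2, response magnitude and activity.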
Of the large screens only hits and unclear results are named; the others gave an inactive call. Only some compounds are listed: those with a hit (about 17% of all), similar ones and a draw of the others. Calls come from the whole dose curve; as a rule, active = well fitted curve in the direction sought with a large enough effect; inconclusive = small, poorly fitted or top-dose-only effect, or another doubt; inactive = no such curve, though single readings can be large; an effect the other way counts as inactive or inconclusive.

O=[N+]([O-])c1cnc(N2CCCCC2)c([N+](=O)[O-])c1	none
COc1ccccc1CN(C)CC(=O)Nc1cccc2ccccc12	DT40 TDP1 CPT 26µM, TDP1 cell noCPT 26µM
Cc1ccc(NC2c3ncccc3C(=O)N2Cc2ccco2)c(C)c1 (stereo not drawn)	none
COc1ccc(-c2csc3[nH]c(=S)n(-c4ccccc4)c(=O)c23)cc1OC	DT40 TDP1 CPT inconclusive
CC(C)N1CCc2c(sc(NC(=O)c3cc4cc([N+](=O)[O-])ccc4s3)c2C(N)=O)C1	HepG2 viability 13µM, DT40 TDP1 CPT 4.6µM, HT1080 IDH1KD tx inconclusive, TGFb SMAD3 inh inconclusive, TDP1 cell noCPT 4.6µM, HT1080NT lethal inconclusive
CCCC(=O)N1CCN(c2ccc(NC(=O)c3sc4ccccc4c3Cl)cc2)CC1	TDP1 cell noCPT inconclusive
CCC(C(=O)NC1CCCC1)n1c(-c2cc3ccccc3[nH]2)nc2ccccc21 (stereo not drawn)	DT40 TDP1 CPT inconclusive, TDP1 cell noCPT inconclusive (no result: HepG2 viability, TGFb SMAD3 inh)
CSc1nccc(N2CCN(c3ccc(F)cc3)CC2)n1	DT40 TDP1 CPT 13µM, TGFb SMAD3 inh inconclusive, TDP1 cell noCPT inconclusive
N#C/C(=C\c1ccc(O)c(Br)c1)C(=O)NCc1ccccc1	none
CCN(CC(=O)NCc1ccc(Cl)cc1)S(=O)(=O)c1ccc(NC(C)=O)cc1	DT40 TDP1 CPT inconclusive, TDP1 cell noCPT inconclusive
COCCNC(=S)N=Nc1c(O)[nH]c2ccc([N+](=O)[O-])cc12	HT1080 IDH1KD tx 26µM, TDP1 cell noCPT inconclusive
CS(=O)(=O)N1CCC(C(=O)c2cccc(Cl)c2)CC1	none
CC(=O)Nc1cc(-c2cccc(C(=O)NCCN(C)C)c2)cn2c(-c3cccc(C(F)(F)F)c3)cnc12	HepG2 viability 12.6µM, DT40 TDP1 CPT inconclusive, HT1080 IDH1KD tx 20.6µM, TGFb SMAD3 inh inconclusive, TDP1 cell noCPT inconclusive, HT1080NT lethal 18.4µM
Cc1csc2ncnc(N3CCN(S(=O)(=O)c4cccc(C(F)(F)F)c4)CC3)c12	DT40 TDP1 CPT 9.2µM, TGFb SMAD3 inh inconclusive, TDP1 cell noCPT 3.7µM
Cc1ccc(C(=O)CCNc2ccccc2)o1	DT40 TDP1 CPT inconclusive, TGFb SMAD3 inh inconclusive, TDP1 cell noCPT 8.2µM
COc1cc(/C=C/C(=O)OCC(=O)N2CCC(C)CC2)ccc1O	none
CCNC(=O)C1(C)CCN(C(=O)c2ccccc2C(F)(F)F)C1 (stereo not drawn)	none
COc1ccc([C@@H]2CC(=O)c3c(O)cc(O)cc3O2)cc1O	DT40 TDP1 CPT inconclusive, TDP1 cell noCPT inconclusive
Cc1sc2ncnc(N3CCC(C(=O)NNC(=O)COc4ccccc4Cl)CC3)c2c1C	DT40 TDP1 CPT inconclusive, TGFb SMAD3 inh inconclusive, TDP1 cell noCPT inconclusive
COc1ccccc1C(O)c1nccn1Cc1ccccc1 (stereo not drawn)	none (no result: HT1080 IDH1KD tx, HT1080NT lethal)
CSCCC(C(=O)Nc1c(C)cccc1C)N1CCN(C/C=C/c2ccccc2)CC1 (stereo not drawn)	DT40 TDP1 CPT inconclusive, TGFb SMAD3 inh inconclusive, TDP1 cell noCPT 13µM
CCOC(=O)C1CCCN(C(=O)c2ccc3c(c2)sc2nc(-c4cccc(OC)c4)cn23)C1 (stereo not drawn)	DT40 TDP1 CPT 18µM, TGFb SMAD3 inh inconclusive, TDP1 cell noCPT 15µM (no result: HT1080 IDH1KD tx, HT1080NT lethal)
Oc1ccccc1Nc1nc(NCC2CCCO2)c2ccccc2n1 (stereo not drawn)	DT40 TDP1 CPT 16µM, TDP1 cell noCPT 26µM
Cc1cc(/N=C/C=C2\N(C)c3ccccc3C2(C)C)n(CCC#N)n1	DT40 TDP1 CPT 5.8µM, TDP1 cell noCPT 4.6µM, HT1080NT lethal inconclusive
COC(=O)c1cc2sc(Cl)cc2n1CC(=O)Nc1cc(C)cc(C)c1	DT40 TDP1 CPT 21µM, TDP1 cell noCPT inconclusive (no result: HT1080 IDH1KD tx, HT1080NT lethal)
COc1ccc(C(=O)NCC(c2cccnc2)N2CCN(c3ccc(F)cc3)CC2)cc1OC (stereo not drawn)	DT40 TDP1 CPT inconclusive, TDP1 cell noCPT inconclusive
CCOc1ccc(N(C(=O)c2snc(C(N)=O)c2N)C(C(=O)NC2CCCC2)c2ccncc2)cc1 (stereo not drawn)	none
COc1ccccc1CN(C)CC(=O)Nc1ccc(Cl)cc1C(F)(F)F	DT40 TDP1 CPT 21µM, TGFb SMAD3 inh inconclusive, TDP1 cell noCPT 15µM
CC(=O)C1=CCC(c2cccs2)N(S(=O)(=O)c2ccc(C)cc2)C1 (stereo not drawn)	DT40 TDP1 CPT inconclusive, TGFb SMAD3 inh inconclusive, TDP1 cell noCPT inconclusive
COc1ccc(/C=C/c2cc(=O)c3cc(Cl)ccc3o2)cc1	DT40 TDP1 CPT inconclusive, TDP1 cell noCPT 21µM
Cc1cc2ccccc2cc1C(=O)c1ccccc1	none
CCN(CC)CCCNC(=O)c1nn(C)c2c1CSc1ccccc1-2	DT40 TDP1 CPT inconclusive, TDP1 cell noCPT inconclusive (no result: HT1080 IDH1KD tx, HT1080NT lethal)
Cc1cc(C)n(-c2nc3ccccc3nc2N2CCN(C(=O)c3ccccc3)CC2)n1	TGFb SMAD3 inh inconclusive
O=C(CCN1C(=O)C2CC=CCC2C1=O)NC1CCCCC1 (stereo not drawn)	none
COc1ccc(CN2CCC3(CC2)c2ccccc2[C@@H](NC(=O)c2ccco2)[C@@H]3OC)c(O)c1	none (no result: HepG2 viability, HT1080 IDH1KD tx, TGFb SMAD3 inh, HT1080NT lethal)
Cc1cc(C)cc(OCCCn2c(-c3ccc(Cl)cc3)nc3ccccc3c2=O)c1	none (no result: HT1080 IDH1KD tx, HT1080NT lethal)
CCCCN(CC)Cc1ccc(CNC(=S)Nc2ccc(C)cc2Cl)o1	DT40 TDP1 CPT 16µM, TDP1 cell noCPT 18µM, HT1080NT lethal inconclusive
O=C(NCCOc1ccccc1)c1cccc2c1C(=O)c1ccc(Cl)cc1S2(=O)=O	DT40 TDP1 CPT inconclusive, TDP1 cell noCPT 23µM
